# According to PubChem BioAssay (NCI):
# About 79,000 compounds went through this panel and 15% of them were active in at least one assay; those are over-represented in the sample as a whole. A number with no mark means an inactive call. Active and inactive are the calls of the source. Cut-off read from the data, not from the text of the source: active = growth inhibition above about 70%; inactive = the rest.
# Key:
# [1] = NCI Yeast Anticancer Drug Screen. Data for the wt1 strain (AID 149);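 note: 0% = growth of vehicle-treated wt1 cultures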; conditions: S. cerevisiae wt1 strain (SPY 50644) growth inhibition, stronger effect = higher value
# How it was run: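 Yeast wt1 strain exposed to compounds; growth inhibition measured relative to vehicle-treated controls.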
# [2] = NCI Yeast Anticancer Drug Screen. Data for the rad50EPP+ strain (AID 151);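 note: 0% = growth of vehicle-treated control cultures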; conditions: S. cerevisiae rad50 mutant strain, stronger effect = higher value
# How it was run: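 Genetically defined yeast (rad50EPP+, DNA damage repair alteration) is grown with compound, and inhibition of growth is expressed relative to vehicle-treated controls.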
# [3] = NCI Yeast Anticancer Drug Screen. Data for the mgt1 strain (AID 153); conditions: S. cerevisiae mgt1 mutant growth inhibition, stronger effect = higher value
# How it was run: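 In the mgt1 strain, test compounds were added and growth inhibition was determined relative to vehicle-treated controls.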
# [4] = NCI Yeast Anticancer Drug Screen. Data for the rad50 strain (AID 155);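 note: 0% = growth of vehicle-only cultures of the same strain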; conditions: S. cerevisiae rad50 strain growth inhibition, stronger effect = higher value
# How it was run: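 Yeast carrying a defined DNA repair defect were exposed to test compounds, and growth was compared with vehicle-treated controls to give percent inhibition.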
# [5] = NCI Yeast Anticancer Drug Screen. Data for the rad14 strain (AID 159);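 note: 0% = growth of vehicle-treated control cultures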; conditions: S. cerevisiae rad14 strain growth inhibition, stronger effect = higher value
# How it was run: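 Yeast cells carrying a defined DNA-repair defect were exposed to compounds, and growth inhibition was calculated relative to vehicle-treated control cultures.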
# [6] = NCI Yeast Anticancer Drug Screen. Data for the sgs1 mgt1 strain (AID 161);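 note: 0% = growth of cultures given vehicle only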; conditions: S. cerevisiae sgs1 mgt1 strain, stronger effect = higher value
# How it was run: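 Read-out: growth inhibition vs vehicle controls. Cells: mutant yeast strain deficient in DNA damage repair.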
# [7] = NCI Yeast Anticancer Drug Screen. Data for the CLN2oe strain (AID 163);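 note: 0% = growth of vehicle-only control cultures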; conditions: S. cerevisiae CLN2oe strain, stronger effect = higher value
# How it was run: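 First, the altered yeast strain was treated with each compound; second, its growth was measured; finally, inhibition was derived by comparison with vehicle controls.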
# [8] = NCI Yeast Anticancer Drug Screen. Data for the cln2 rad14 strain (AID 165);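 note: 0% = growth equal to vehicle treated cultures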; conditions: S. cerevisiae cln2 rad14 strain, stronger effect = higher value
# How it was run: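 Test compounds were added to cln2 rad14 yeast cultures; inhibition of growth was then determined by comparison with vehicle treatment.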
# [9] = NCI Yeast Anticancer Drug Screen. Data for the bub3 strain (AID 167); conditions: S. cerevisiae bub3 mutant strain, stronger effect = higher value
# How it was run: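 Compounds were applied to a genetically altered yeast strain carrying a cell-cycle control defect. Growth inhibition was scored against vehicle-treated controls.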
# [10] = NCI Yeast Anticancer Drug Screen. Data for the wt2 strain (AID 169);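 note: 0% = growth of vehicle-treated yeast cultures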; conditions: S. cerevisiae wt2 strain growth inhibition, stronger effect = higher value
# How it was run: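 The panel's yeast strains carry defined changes in DNA repair or cell cycle genes. Each strain is grown with compound, and growth loss is scored relative to vehicle.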
# [11] = NCI Yeast Anticancer Drug Screen. Data for the mlh1 strain (AID 171);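 note: 0% = growth of vehicle-treated control cultures of the same strain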; conditions: S. cerevisiae mlh1 strain growth inhibition, stronger effect = higher value
# How it was run: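 Inhibition values reflect reduced yeast growth in the presence of compound, referenced to vehicle controls, using a strain chosen for its alteration in DNA repair or cell cycle control.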
# [12] = NCI Yeast Anticancer Drug Screen. Data for the sgs1 strain (AID 173);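 note: 0% = growth of vehicle-only control cultures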; conditions: S. cerevisiae sgs1 mutant, stronger effect = higher value
# How it was run: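 Vehicle-treated cultures served as reference for growth inhibition of a yeast strain altered in DNA damage repair or cell cycle control after compound exposure.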
# [13] = NCI Yeast Anticancer Drug Screen. Data for the mlh1 rad18 strain (AID 175); conditions: S. cerevisiae mlh1 rad18 strain growth inhibition, stronger effect = higher value
# How it was run: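 Inhibition values reflect reduced growth of mutant yeast versus vehicle-treated controls following compound exposure; the mutations affect DNA damage repair.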
# [14] = NCI Yeast Anticancer Drug Screen. Data for the rad18 strain (AID 177); conditions: S. cerevisiae rad18 mutant growth inhibition, stronger effect = higher value
# How it was run: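 Steps: expose repair-mutant yeast to compound; measure growth; express as inhibition relative to vehicle control.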
# [15] = at 5.0 µM (retest, dose inferred, filed as 0.5)
# [16] = at 50.0 µM (retest, dose inferred, filed as 5.0)
compound,measurement,setting,value
CSC(=Nc1ccccc1)N(c1ccccc1)c1nc(=[N+](C)C)ss1,growth inhibition,[1]; at 1.2 µM,-2%
same,growth inhibition,[1]; at 3.7 µM,7%
same,growth inhibition,[1]; at 11.0 µM,54%
same,growth inhibition,[1]; at 33.0 µM,93% (active)
same,growth inhibition,[1]; at 100.0 µM,98% (active)
same,growth inhibition,[2]; at 1.2 µM,-1%
same,growth inhibition,[2]; at 3.7 µM,-5%
same,growth inhibition,[2]; at 11.0 µM,23%
same,growth inhibition,[2]; at 33.0 µM,87% (active)
same,growth inhibition,[2]; at 100.0 µM,97% (active)
same,growth inhibition,[3]; at 1.2 µM,2%
same,growth inhibition,[3]; at 3.7 µM,7%
same,growth inhibition,[3]; at 11.0 µM,84% (active)
same,growth inhibition,[3]; at 33.0 µM,98% (active)
same,growth inhibition,[3]; at 100.0 µM,99% (active)
same,growth inhibition,[4]; at 1.2 µM,3%
same,growth inhibition,[4]; at 3.7 µM,13%
same,growth inhibition,[4]; [15],56%
same,growth inhibition,[4]; at 11.0 µM,93% (active)
same,growth inhibition,[4]; at 33.0 µM,98% (active)
same,growth inhibition,[4]; [16],99% (active)
same,growth inhibition,[4]; at 50.0 µM,98.4% (active)
same,growth inhibition,[4]; at 100.0 µM,99% (active)
same,growth inhibition,[5]; at 1.2 µM,-5%
same,growth inhibition,[5]; at 3.7 µM,7%
same,growth inhibition,[5]; at 11.0 µM,92% (active)
same,growth inhibition,[5]; at 33.0 µM,99% (active)
same,growth inhibition,[5]; at 100.0 µM,99% (active)
same,growth inhibition,[6]; [15],58%
same,growth inhibition,[6]; [16],99% (active)
same,growth inhibition,[6]; at 50.0 µM,98.6% (active)
same,growth inhibition,[7]; at 1.2 µM,-12%
same,growth inhibition,[7]; at 3.7 µM,-11%
same,growth inhibition,[7]; at 11.0 µM,14%
same,growth inhibition,[7]; at 33.0 µM,80% (active)
same,growth inhibition,[7]; at 100.0 µM,98% (active)
same,growth inhibition,[8]; [15],-1%
same,growth inhibition,[8]; [16],98% (active)
same,growth inhibition,[8]; at 50.0 µM,93.4% (active)
same,growth inhibition,[9]; at 1.2 µM,1%
same,growth inhibition,[9]; at 3.7 µM,22%
same,growth inhibition,[9]; [15],37%
same,growth inhibition,[9]; at 11.0 µM,85% (active)
same,growth inhibition,[9]; at 33.0 µM,93% (active)
same,growth inhibition,[9]; [16],98% (active)
same,growth inhibition,[9]; at 50.0 µM,98.5% (active)
same,growth inhibition,[9]; at 100.0 µM,99% (active)
same,growth inhibition,[10]; at 1.2 µM,0%
same,growth inhibition,[10]; at 3.7 µM,17%
same,growth inhibition,[10]; at 11.0 µM,87% (active)
same,growth inhibition,[10]; at 33.0 µM,97% (active)
same,growth inhibition,[10]; at 100.0 µM,99% (active)
same,growth inhibition,[11]; at 1.2 µM,-1%
same,growth inhibition,[11]; at 3.7 µM,10%
same,growth inhibition,[11]; at 11.0 µM,88% (active)
same,growth inhibition,[11]; at 33.0 µM,99% (active)
same,growth inhibition,[11]; at 100.0 µM,99% (active)
same,growth inhibition,[12]; at 1.2 µM,3%
same,growth inhibition,[12]; at 3.7 µM,24%
same,growth inhibition,[12]; at 11.0 µM,91% (active)
same,growth inhibition,[12]; at 33.0 µM,98% (active)
same,growth inhibition,[12]; at 100.0 µM,99% (active)
same,growth inhibition,[13]; [15],44%
same,growth inhibition,[13]; [16],98% (active)
same,growth inhibition,[13]; at 50.0 µM,98.6% (active)
NC1=NCC(c2ccc(Cl)cc2)O1 (stereo not given),growth inhibition,[1]; at 1.2 µM,-5%
same,growth inhibition,[1]; at 3.7 µM,-4%
same,growth inhibition,[1]; at 11.0 µM,-7%
same,growth inhibition,[1]; at 33.0 µM,-5%
same,growth inhibition,[1]; at 100.0 µM,3%
same,growth inhibition,[2]; at 1.2 µM,-2%
same,growth inhibition,[2]; at 3.7 µM,0%
same,growth inhibition,[2]; at 11.0 µM,0%
same,growth inhibition,[2]; at 33.0 µM,4%
same,growth inhibition,[2]; at 100.0 µM,4%
same,growth inhibition,[3]; at 1.2 µM,-3%
same,growth inhibition,[3]; at 3.7 µM,-4%
same,growth inhibition,[3]; at 11.0 µM,-2%
same,growth inhibition,[3]; at 33.0 µM,5%
same,growth inhibition,[3]; at 100.0 µM,50%
same,growth inhibition,[4]; at 1.2 µM,-1%
same,growth inhibition,[4]; at 3.7 µM,-4%
same,growth inhibition,[4]; [15],-151%
same,growth inhibition,[4]; at 11.0 µM,7%
same,growth inhibition,[4]; at 33.0 µM,11%
same,growth inhibition,[4]; [16],17%
same,growth inhibition,[4]; at 50.0 µM,57.8%
same,growth inhibition,[4]; at 100.0 µM,49%
same,growth inhibition,[5]; at 1.2 µM,-2%
same,growth inhibition,[5]; at 3.7 µM,-3%
same,growth inhibition,[5]; at 11.0 µM,-1%
same,growth inhibition,[5]; at 33.0 µM,2%
same,growth inhibition,[5]; at 100.0 µM,52%
same,growth inhibition,[6]; [15],-62%
same,growth inhibition,[6]; [16],17%
same,growth inhibition,[6]; at 50.0 µM,50.2%
same,growth inhibition,[7]; at 1.2 µM,-2%
same,growth inhibition,[7]; at 3.7 µM,-2%
same,growth inhibition,[7]; at 11.0 µM,3%
same,growth inhibition,[7]; at 33.0 µM,1%
same,growth inhibition,[7]; at 100.0 µM,50%
same,growth inhibition,[8]; [15],-64%
same,growth inhibition,[8]; [16],7%
same,growth inhibition,[8]; at 50.0 µM,31.1%
same,growth inhibition,[9]; at 1.2 µM,-11%
same,growth inhibition,[9]; at 3.7 µM,-9%
same,growth inhibition,[9]; [15],-76%
same,growth inhibition,[9]; at 11.0 µM,-4%
same,growth inhibition,[9]; at 33.0 µM,-6%
same,growth inhibition,[9]; [16],27%
same,growth inhibition,[9]; at 50.0 µM,39.4%
same,growth inhibition,[9]; at 100.0 µM,49%
same,growth inhibition,[10]; at 1.2 µM,-1%
same,growth inhibition,[10]; at 3.7 µM,0%
same,growth inhibition,[10]; at 11.0 µM,0%
same,growth inhibition,[10]; at 33.0 µM,-1%
same,growth inhibition,[10]; at 100.0 µM,47%
same,growth inhibition,[11]; at 1.2 µM,7%
same,growth inhibition,[11]; at 3.7 µM,-5%
same,growth inhibition,[11]; at 11.0 µM,-5%
same,growth inhibition,[11]; at 33.0 µM,-4%
same,growth inhibition,[11]; at 100.0 µM,47%
same,growth inhibition,[12]; at 1.2 µM,0%
same,growth inhibition,[12]; at 3.7 µM,-1%
same,growth inhibition,[12]; at 11.0 µM,-2%
same,growth inhibition,[12]; at 33.0 µM,-2%
same,growth inhibition,[12]; at 100.0 µM,48%
same,growth inhibition,[13]; [15],-135%
same,growth inhibition,[13]; [16],81% (active)
same,growth inhibition,[13]; at 50.0 µM,50.4%
same,growth inhibition,[14]; at 1.2 µM,-4%
same,growth inhibition,[14]; at 3.7 µM,-3%
same,growth inhibition,[14]; at 11.0 µM,-3%
same,growth inhibition,[14]; at 33.0 µM,-3%
same,growth inhibition,[14]; at 100.0 µM,48%
